Assay outcomes deposited in PubChem by National Center for Advancing Translational Sciences (NCATS).
Sampled rows, rich in hits. Any-hit rate of the full collection: about 3%.
USP1-UAF1 inh: blocks the human USP1/UAF1 deubiquitinase complex | O94782 | recombinant USP1/UAF1, Ub-Rhodamine cleavage fluorescence | AID 743255 | 390,000 tested, 0.23% active | Potency, µM (doses to about 57.1 µM), for the others: top-dose activity change, negative = inhibition, most hits filed as inhibitors; further: on the % scale 0 is the no-effect control and ±100 the full control effect; nearly all actives have a fitted effect of over 60% in size
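High-throughput fluorogenic screen: 1nM USP1/UAF1 complex, Ub-Rho substrate 150nM final, 50mM HEPES pH 7.8 with 0.5mM EDTA, 0.1 mg/ml BSA, 1mM TCEP and 0.01% Tween-20.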
TSG101-PTAP inh: blocks PTAP/TSG101 interaction to inhibit HIV-1 budding; Q99816; Fluorescence polarization, FITC-PTAP peptide / Tsg101 binding; Potency, µM (highest dose often 115 µM), without a hit: at the top dose activity change, negative = inhibition, hits mostly inhibitors; 340,000 tested, under 10 active; active means well fitted inhibition curve with a large enough effect in the main read-out, with a control signal flat, not every such curve was filed as active; inconclusive means small, poorly fitted or top-dose-only effect, or effect the other way, or a change in a side signal; inactive means no such curve, though single readings can be large or run the other way; further: % of control where 0% means no effect
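Fluorescence polarization binding of Tsg101 binding domain (10 uM final) to FITC-labeled PTAP peptide (50 nM final) in HEPES pH 7.5 buffer with NaCl, Tween 20, EDTA, TCEP. Compounds added before peptide; binding 20 min at RT.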
PLK1 PBD block: blocks phosphopeptide binding to human PLK1 polo-box domain; Plk1 PBD binding of FITC phosphopeptide, fluorescence polarization; Potency, µM, for inactives: max response, negative = inhibition, actives largely listed as inhibitors; 360,000 tested, 2.8% active; AID 720504; further: series mostly up to about 57 µM; on the % scale 0 is the no-effect control and ±100 the full control effect; nearly all actives have a fitted effect of over 65% in size
Target sequence (P53350 whole entry, looked up, the tested form may be a part): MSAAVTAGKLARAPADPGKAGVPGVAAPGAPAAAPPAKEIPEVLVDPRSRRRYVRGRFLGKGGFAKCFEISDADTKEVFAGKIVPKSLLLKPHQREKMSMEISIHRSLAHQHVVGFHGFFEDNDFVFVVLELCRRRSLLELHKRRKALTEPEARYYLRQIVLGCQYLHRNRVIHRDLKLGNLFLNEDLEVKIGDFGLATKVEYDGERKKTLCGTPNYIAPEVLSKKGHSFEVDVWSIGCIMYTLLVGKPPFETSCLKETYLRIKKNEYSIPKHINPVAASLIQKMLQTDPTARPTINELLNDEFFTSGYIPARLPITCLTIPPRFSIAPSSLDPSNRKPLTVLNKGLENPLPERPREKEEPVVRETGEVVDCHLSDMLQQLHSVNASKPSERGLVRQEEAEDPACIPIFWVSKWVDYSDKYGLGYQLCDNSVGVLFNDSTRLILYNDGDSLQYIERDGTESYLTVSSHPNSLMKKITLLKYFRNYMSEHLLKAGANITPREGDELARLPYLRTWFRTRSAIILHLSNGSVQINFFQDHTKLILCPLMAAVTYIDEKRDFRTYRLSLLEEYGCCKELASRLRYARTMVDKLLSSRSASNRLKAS
VDR inhibitor: blocks the human vitamin D receptor | VDR-SRC2-3 peptide fluorescence polarization, 2 h | Potency, µM, without a hit: max response, negative = inhibition, hits mostly inhibitors | 400,000 tested, 0.93% active | AID 504847; further: on the % scale 0 is the no-effect control and ±100 the full control effect
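Fluorescence polarization assay of small-molecule disruption of VDR binding to coregulator peptide SRC2-3. Compounds and controls pin-transferred, then read after 2 h incubation at ambient room temperature.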
KAT2A inh: blocks human GCN5L2 histone acetyltransferase; GCN5L2 HAT assay, ThioGlo1 CoA-SH fluorescence; Potency, µM (series often up to 58.9 µM), without a hit: top-dose activity change, negative = inhibition, actives largely listed as inhibitors; 390,000 tested, 0.21% active; further: on the % scale 0 is the no-effect control and ±100 the full control effect
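Fluorescence readout, Ex340nm/Em540nm: ThioGlo1 (50uM final) reacts with free CoA thiol released as 20nM GCN5L2 acetylates H3(1-25) peptide (75uM) using acetyl-CoA (70uM). Compound and enzyme sat 15 min beforehand; 20 min room-temperature reaction.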
Numbers without * were called inactive; u = inconclusive; x = no result shown. Unless noted, the call rests on the fitted dose curve; in most records, active means well fitted curve in the direction sought with a large enough effect; inconclusive means small, poorly fitted or top-dose-only effect, or another doubt; inactive means no such curve, though single readings can be large; an effect the other way counts as inactive or inconclusive. Potency means the concentration at half of the fitted maximal effect.

SMILES | USP1-UAF1 inh | TSG101-PTAP inh | PLK1 PBD block | VDR inhibitor | KAT2A inh
CCOc1ccc(NC(=O)CSc2ncc(S(=O)(=O)c3ccc(F)c(C)c3)c(=O)[nH]2)cc1 | -12% | x | x | -27% | -5%
N#Cc1cccc(-c2nc3cnc(N4CCOCC4)nc3n(C3CC3)c2=O)c1 | x | x | x | 6% | -10%
Cc1cccc(NC(=O)CCN2C(=O)C3C4C=CC(C4)C3C2=O)n1 (stereo unspecified) | -11% | -3% | 12µM* | 0% | -19%
O=C(CSc1ccccn1)Nc1ccc2c(c1)C(=O)c1ccccc1C2=O | 0% | -6% | 0% | -24% | u
COc1ccc(-c2cc(-c3ccc(OC)cc3)nc(-c3ccc4c(c3)NC(=O)CO4)c2)cc1 | -15% | -1% | -2% | -1% | -14%
CCCCNC(=O)C(NC(=O)c1ccc(=O)[nH]c1)C(=O)c1ccccc1 (stereo unspecified) | x | x | -2% | x | x
COc1cccc(-n2nnnc2S(C)(=O)=O)c1 | -10% | -7% | 7.5µM* | 45µM* | 0%
COC(CN(C)C(=O)C1CCC(CNS(=O)(=O)c2ccc(C)cc2)CC1)OC (stereo unspecified) | -23% | -9% | 21µM* | -13% | -21%
Cc1ccc(/C=N/n2c(C)nnc2C)s1 | -18% | -1% | 27µM* | -21% | -12%
CC(C)(C)C1CCc2onc(C(=O)Nc3sc4c(c3C(N)=O)CCCC4)c2C1 (stereo unspecified) | -23% | x | x | 79µM* | -13%
Cn1c(SSc2ccc(-c3cccnc3)n2C)ccc1-c1cccnc1 | u | 42% | 4.2µM* | u | x
Cc1ccccc1-c1ccc2ncnc(NCCN3CCOCC3)c2c1 | x | x | x | 50µM* | -24%
O=C(NCc1ccccn1)C(F)(F)C(F)(F)C(=O)NCc1ccccn1 | -20% | -7% | -1% | -5% | -2%
N#Cc1c(C#N)c(-c2ccccc2)n(-c2ccc(C(=O)O)cc2)c1N | 2% | -26% | -5% | 12% | -2%
CCc1cccc(NC(=O)Cn2c(=O)c(C(F)(F)F)nc3ccccc32)c1 | -20% | x | x | 0% | 20%
Cc1ccc2c(c1)c1c(c(=O)n(-c3ccccc3C)c(=O)n1CC(=O)NCC1CCCO1)n2C (stereo unspecified) | -13% | -5% | 1% | -6% | -11%
Cc1nnc(SCC(=O)N2c3ccccc3C(C)(c3ccccc3)CC2(C)C)s1 (stereo unspecified) | -9% | -4% | -9% | 3% | -7%
O=C(Nc1cc(Sc2ccccn2)cc([N+](=O)[O-])c1)c1ccc([N+](=O)[O-])cc1 | -22% | 0% | 1.1µM* | u | -7%
Clc1ccccc1-c1nc(/C=N/N2CCOCC2)c2ccccn12 | -12% | 14% | 24µM* | u | -4%
COc1ccc(N2CCN(C(=O)c3cccc(Br)c3)CC2)c([N+](=O)[O-])c1 | -17% | 1% | 27µM* | u | -4%
CCN=C1S/C(=C\c2ccc(-c3cccc(C(=O)O)c3)o2)C(=O)N1CC | -13% | -7% | u | -21% | 0%
O=S(=O)(c1ccc(=S)[nH]c1)N1CCOCC1 | -18% | 0% | 7.5µM* | -21% | 35%
CCN(c1ccc(C)cc1)S(=O)(=O)c1nnc(NC(=O)C2CCCCC2)s1 | -15% | x | x | -3% | -2%
O=S(=O)(c1cccc(S(=O)(=O)N2CCC(Cc3ccccc3)CC2)c1)N1CCOCC1 | -9% | -7% | 27µM* | 4% | -1%
CCOC(=O)CSc1c(-c2ccc(Cl)cc2)[nH]c2ccccc12 | u | -1% | 6µM* | u | -8%
SMILES | USP1-UAF1 inh | TSG101-PTAP inh | PLK1 PBD block | VDR inhibitor | KAT2A inh
CCOC(=O)Cc1csc(NC(=O)c2cc(C)c(C)s2)n1 | -17% | -6% | -1% | -4% | 2%
O=c1[nH]c(=S)[nH]c2c1C(c1ccc(F)cc1)OC(CCC(F)(F)F)C2 (stereo unspecified) | x | x | 0% | x | x
Cc1ccc(C(=O)c2cn(Cc3ccccc3)c3nc(C)ccc3c2=O)cc1 | u | x | x | -15% | -3%
COC(=O)c1ccc(C2NC(=O)c3c(sc(C)c3C)N2)cc1 (stereo unspecified) | -11% | 2% | 27µM* | -10% | u
CNC(=O)CCCCCNS(=O)(=O)c1ccc(C)cc1 | -1% | 1% | 19µM* | -9% | 2%
O=C(CNC(=O)c1ccc(Cl)cc1Cl)OCN1C(=O)c2ccccc2C1=O | 2% | -1% | -9% | -1% | 0%
O=C(CCNC(=O)c1ccco1)Nc1ccc(Cl)cc1 | -22% | 2% | 30µM* | -15% | -5%
O=C(Nc1nc2cc3c(cc2s1)OCCO3)C1=COCCO1 | -8% | -5% | 24µM* | u | -9%
CN(C)CCCNCC(=O)c1c(-c2ccccc2)n(C)c2ccccc12 | -23% | -6% | -21% | 79µM* | 19%
O=C(CSc1ccccn1)c1ccc(F)cc1 | -15% | -3% | 27µM* | u | -4%
CCCCNC1C(CC)C(CCC)C(C#N)(C#N)C1(C#N)C#N (stereo unspecified) | -17% | 0% | -4% | 45µM* | 1%
CC1CCN(c2ccc(-c3nc(C(C)C)no3)cc2[N+](=O)[O-])CC1 | -13% | x | x | 16% | -16%
Cc1cccc(NC(=O)C2CCN(S(=O)(=O)c3ccc4c(c3)CCCC(=O)N4)CC2)c1 | -31% | x | x | 6% | 18%
N#Cc1cc([N+](=O)[O-])ccc1N1CCCC1 | -7% | -7% | 27µM* | u | -1%
CC(C)c1ccc(C2c3[nH]c4ccccc4c3C[C@H]3C(=O)N(c4ccccc4C(=O)N4CCC[C@@H]4C(=O)O)C(=O)N23)cc1 (stereo partly specified) | -19% | -2% | 42µM* | -1% | -29%
CC1(C)CC[C@]2(C(=O)n3ccnc3)CC[C@]3(C)[C@H](C(=O)C=C4[C@@]5(C)C=C(C#N)C(=O)C(C)(C)[C@@H]5CC[C@]43C)[C@@H]2C1 | -13% | -3% | 1.7µM* | 45µM* | x
CC1Cc2ccccc2N1Cc1cc(=O)c(OCC(=O)NCCc2ccccc2)co1 (stereo unspecified) | -3% | -1% | -1% | -19% | -14%
CCCc1cc(OC)c2c(c1)OCO2 | x | x | x | u | -5%
CSc1nnc2c3cc(F)ccc3n(Cc3ccccc3)c2n1 | -6% | 4% | -11% | -17% | -30%
CC(Oc1ccccc1)C(=O)N1CCN=C1SCc1ccccc1F (stereo unspecified) | -3% | 0% | 2% | 4% | -7%
Cc1cc(NC(=O)CCCn2nc(C)c([N+](=O)[O-])c2C)no1 | -5% | -4% | -7% | -11% | -1%
C[C@H](CC[C@@H]1OC1(C)C)C1CC[C@H]2[C@@H]3CC=C4C[C@@H](O)CC[C@]4(C)[C@H]3CC[C@]12C (stereo partly specified) | x | x | x | -5% | -19%
CC1=NOC(=O)/C1=C/c1ccc(O)c(Cl)c1 | -16% | 1% | u | -19% | -9%
Cc1cc(Cl)ccc1NC(=O)CN1C(=O)COc2ccc(S(=O)(=O)N3CCC(C)CC3)cc21 | -23% | x | x | -7% | 2%
